# Test results taken from PubChem BioAssay (NCATS).
# Unmarked numbers belong to inactive results. Unless noted, the call rests on the fitted dose curve; in most records, active means well fitted curve in the direction sought with a large enough effect; inconclusive means small, poorly fitted or top-dose-only effect, or another doubt; inactive means no such curve, though single readings can be large; an effect the other way counts as inactive or inconclusive.
# Molecular target: Guanine nucleotide-binding protein G(i) subunit alpha-1 (Homo sapiens) (UniProt P63096)
# Assay: qHTS Assay for Inhibitors of RGS12 GoLoco Motif Activity (Green Fluorophore) (AID 879);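 further: 0% = labeled peptide with Gαi1 and full inhibition = labeled peptide alone without protein; negative values mean loss of peptide binding seen as reduced polarization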
# Settings: Galphai1/FITC-RGS12 GoLoco peptide, fluorescence polarization; series mostly up to 57.1 µM; activity, negative = inhibition: at the top concentration
# Outline: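 A drop in FITC polarization marked displacement of the FITC-tagged RGS12 GoLoco peptide (10 nM) from Gαi1 (50 nM). Compounds were incubated 10 min at room temperature in Tris pH 7.5 buffer containing 150 mM NaCl, 0.1 mM GDP and 0.05% NP40; unlabeled peptide titration served as control.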
# Guanine nucleotide-binding protein G(i) subunit alpha-1 (Homo sapiens), sequence (P63096 whole entry, looked up): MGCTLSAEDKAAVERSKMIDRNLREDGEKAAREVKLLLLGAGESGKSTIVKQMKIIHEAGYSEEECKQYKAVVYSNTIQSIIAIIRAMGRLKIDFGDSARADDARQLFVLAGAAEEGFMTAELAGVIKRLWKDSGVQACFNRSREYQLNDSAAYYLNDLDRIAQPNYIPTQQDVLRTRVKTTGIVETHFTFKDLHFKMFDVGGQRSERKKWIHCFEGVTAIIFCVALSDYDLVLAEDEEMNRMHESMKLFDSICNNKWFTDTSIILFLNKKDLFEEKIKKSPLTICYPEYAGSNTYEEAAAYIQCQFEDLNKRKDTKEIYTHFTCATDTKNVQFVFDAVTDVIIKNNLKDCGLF
row,SMILES,"activity, negative = inhibition"
1,CN1C[C@@H](C(=O)N[C@]2(C)O[C@]3(O)[C@H]4CCCN4C(=O)[C@H](Cc4ccccc4)N3C2=O)C[C@H]2c3cccc4[nH]cc(c34)C[C@@H]21,-21.5%
2,CCOC(=O)C1=C(C)NC(C)=C(C(=O)OC)[C@H]1c1cccc(Cl)c1Cl,-17.1%
3,O[Si@](CCCN1CCCCC1)(c1ccc(F)cc1)C1CCCCC1,-10.4%
4,CC(=O)O[C@@H]1[C@H]([N+]2(C)CCCCC2)C[C@@H]2[C@@H]3CC[C@@H]4C[C@@H](OC(C)=O)[C@H]([N+]5(C)CCCCC5)C[C@@]4(C)[C@H]3CC[C@]21C,-7.6%

# Molecular target: Cytochrome P450 3A4 (Homo sapiens) (UniProt P08684)
# Assay: qHTS Assay for Activators of Cytochrome P450 3A4 (AID 885); further: nearly all actives have a fitted effect of over 65% in size
# Settings: recombinant CYP3A4, Luciferin-PPXE luminescence, 60 min; series mostly up to 57.1 µM; activity change, positive = activation: at the top concentration
# Outline: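 Luminescent readout of luciferin formed from 25 uM Luciferin-PPXE (KM level) by 20 nM CYP3A4 in 200 mM KPO4, with 60 min NADPH-driven reaction at room temperature after 10 min compound exposure. Ketoconazole (57 uM) defined 100% inhibition.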
# Cytochrome P450 3A4 (Homo sapiens), sequence (P08684 whole entry, looked up): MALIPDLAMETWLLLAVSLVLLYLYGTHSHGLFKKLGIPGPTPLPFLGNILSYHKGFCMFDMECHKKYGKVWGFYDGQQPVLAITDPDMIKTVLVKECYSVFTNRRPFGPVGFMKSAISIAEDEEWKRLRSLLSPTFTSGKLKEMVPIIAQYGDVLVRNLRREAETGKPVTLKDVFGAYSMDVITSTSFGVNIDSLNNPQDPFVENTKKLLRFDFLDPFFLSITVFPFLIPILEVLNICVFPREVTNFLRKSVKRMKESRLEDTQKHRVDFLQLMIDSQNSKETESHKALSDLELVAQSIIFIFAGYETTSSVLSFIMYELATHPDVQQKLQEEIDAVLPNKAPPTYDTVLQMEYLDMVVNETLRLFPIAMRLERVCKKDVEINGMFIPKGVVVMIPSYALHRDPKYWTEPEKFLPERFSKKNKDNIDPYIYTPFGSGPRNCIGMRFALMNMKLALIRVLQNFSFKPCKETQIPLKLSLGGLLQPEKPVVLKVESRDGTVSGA
row,SMILES,"activity change, positive = activation"
1,NC(=O)/C(=C\c1ccncc1)c1cccc2ccccc12,-72.7% [at 11.4 µM]
2,CC[C@H](c1ccccc1)c1cc(C(C)(C)C)cc(C(C)(C)C)c1O,-33% [at 11.4 µM]
3,CCCCCCCCN[C@@H](C)[C@H](O)c1ccc(SC(C)C)cc1,-38.7% [at 25.6 µM]

# Molecular target: Pyruvate kinase (Leishmania mexicana) (UniProt Q27686)
# Assay: qHTS Validation Assay for Inhibitors of Leishmania Mexicana Pyruvate Kinase (AID 945);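 further: 0% = DMSO only neutral control wells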
# Settings: purified L. mexicana pyruvate kinase, enzyme activity, E451W mutant enzyme; series mostly up to 57.5 µM; activity change, negative = inhibition: at the top concentration
# Outline: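 An endpoint luciferase assay: 0.2 nM LmPYK E451W turns over 0.5 mM PEP with 0.1 mM ADP for 1 h at room temperature, pH 7.2, before PKLight addition. Values are normalized to DMSO-only wells.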
# Pyruvate kinase (Leishmania mexicana), sequence (Q27686 2-499 E452W): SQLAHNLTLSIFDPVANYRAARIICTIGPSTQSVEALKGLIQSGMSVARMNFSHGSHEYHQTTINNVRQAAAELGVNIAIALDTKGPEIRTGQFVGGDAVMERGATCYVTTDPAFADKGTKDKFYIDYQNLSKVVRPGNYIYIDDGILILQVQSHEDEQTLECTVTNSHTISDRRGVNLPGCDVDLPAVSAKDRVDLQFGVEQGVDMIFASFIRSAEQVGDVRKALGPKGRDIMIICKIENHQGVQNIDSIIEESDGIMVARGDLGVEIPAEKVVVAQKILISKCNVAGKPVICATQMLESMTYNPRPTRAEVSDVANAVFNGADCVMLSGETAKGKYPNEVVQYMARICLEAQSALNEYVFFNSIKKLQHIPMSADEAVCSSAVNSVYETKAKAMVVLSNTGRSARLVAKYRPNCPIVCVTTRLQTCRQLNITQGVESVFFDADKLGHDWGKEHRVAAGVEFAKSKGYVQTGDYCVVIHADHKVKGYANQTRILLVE
row,SMILES,"activity change, negative = inhibition"
1,CN1C[C@@H](C(=O)N[C@]2(C)O[C@]3(O)[C@H]4CCCN4C(=O)[C@H](Cc4ccccc4)N3C2=O)C[C@H]2c3cccc4[nH]cc(c34)C[C@@H]21,-4.77%
2,CCOC(=O)C1=C(C)NC(C)=C(C(=O)OC)[C@H]1c1cccc(Cl)c1Cl,2.61%
3,O[Si@](CCCN1CCCCC1)(c1ccc(F)cc1)C1CCCCC1,-2.43%
4,CC(=O)O[C@@H]1[C@H]([N+]2(C)CCCCC2)C[C@@H]2[C@@H]3CC[C@@H]4C[C@@H](OC(C)=O)[C@H]([N+]5(C)CCCCC5)C[C@@]4(C)[C@H]3CC[C@]21C,-6.65%

# Molecular target: Pyruvate kinase PKM (Homo sapiens) (UniProt P14618)
# Assay: qHTS Assay for Activators of Human Muscle Pyruvate Kinase (AID 954; active means well fitted curve in the direction sought with a large enough effect, not every such curve was filed as active;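 further: 0% = uninhibited enzyme and -100% = no enzyme or full thiadiazolimine inhibition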)
# Settings: purified human muscle pyruvate kinase, luciferase-coupled luminescence, 1 h; series mostly up to 57.5 µM; activity change, negative = inhibition: at the top concentration
# Outline: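 ATP production by PKM2 detected via luciferase luminescence after 1 h room-temperature reaction (0.1 nM enzyme, PEP at Km 0.5 mM, ADP 0.1 mM, pH 7.2 imidazole buffer). Inhibition scaled to no-enzyme control; activation referenced to 0.3 nM enzyme wells.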
# Pyruvate kinase PKM (Homo sapiens), sequence (P14618 whole entry, looked up): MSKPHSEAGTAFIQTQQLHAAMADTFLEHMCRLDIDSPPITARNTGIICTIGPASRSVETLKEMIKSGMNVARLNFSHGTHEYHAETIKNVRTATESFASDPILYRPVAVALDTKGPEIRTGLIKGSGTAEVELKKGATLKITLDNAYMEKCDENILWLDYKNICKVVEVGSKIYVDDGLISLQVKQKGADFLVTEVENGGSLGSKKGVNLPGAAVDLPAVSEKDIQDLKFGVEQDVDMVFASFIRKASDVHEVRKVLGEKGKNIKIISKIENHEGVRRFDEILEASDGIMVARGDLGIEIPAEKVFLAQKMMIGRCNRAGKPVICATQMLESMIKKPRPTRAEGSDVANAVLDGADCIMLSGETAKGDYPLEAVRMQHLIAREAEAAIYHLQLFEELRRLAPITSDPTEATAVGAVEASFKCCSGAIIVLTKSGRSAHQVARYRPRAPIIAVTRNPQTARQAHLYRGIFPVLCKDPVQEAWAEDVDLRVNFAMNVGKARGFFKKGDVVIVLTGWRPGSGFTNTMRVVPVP
row,SMILES,"activity change, negative = inhibition"
1,CN1C[C@@H](C(=O)N[C@]2(C)O[C@]3(O)[C@H]4CCCN4C(=O)[C@H](Cc4ccccc4)N3C2=O)C[C@H]2c3cccc4[nH]cc(c34)C[C@@H]21,-12.2%
2,CCOC(=O)C1=C(C)NC(C)=C(C(=O)OC)[C@H]1c1cccc(Cl)c1Cl,2.57%
3,O[Si@](CCCN1CCCCC1)(c1ccc(F)cc1)C1CCCCC1,-24.3%
4,CC(=O)O[C@@H]1[C@H]([N+]2(C)CCCCC2)C[C@@H]2[C@@H]3CC[C@@H]4C[C@@H](OC(C)=O)[C@H]([N+]5(C)CCCCC5)C[C@@]4(C)[C@H]3CC[C@]21C,-6.45%

# Molecular target: Alpha-galactosidase A (Homo sapiens) (UniProt P06280)
# Assay: Counterscreen for Glucocerebrosidase Inhibitors: qHTS Assay for Human alpha-Galactosidase at pH 4.5 (AID 992); further: 0% is about no effect
# Settings: purified enzyme, fluorogenic substrate; series mostly up to 76.9 µM; activity change, negative = inhibition: at the top concentration
# Outline: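 Fluorogenic 1536-well qHTS at pH 4.5 (citrate, Tween-20): 2 nM enzyme, 80 uM 4-MU-alpha-galactoside, 20 min room temperature, NaOH/glycine stop. Titration 0.7 nM to 77 uM, data normalized to no-enzyme and full-activity controls, Hill-fitted AC50.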
# Alpha-galactosidase A (Homo sapiens), sequence (P06280 whole entry, looked up): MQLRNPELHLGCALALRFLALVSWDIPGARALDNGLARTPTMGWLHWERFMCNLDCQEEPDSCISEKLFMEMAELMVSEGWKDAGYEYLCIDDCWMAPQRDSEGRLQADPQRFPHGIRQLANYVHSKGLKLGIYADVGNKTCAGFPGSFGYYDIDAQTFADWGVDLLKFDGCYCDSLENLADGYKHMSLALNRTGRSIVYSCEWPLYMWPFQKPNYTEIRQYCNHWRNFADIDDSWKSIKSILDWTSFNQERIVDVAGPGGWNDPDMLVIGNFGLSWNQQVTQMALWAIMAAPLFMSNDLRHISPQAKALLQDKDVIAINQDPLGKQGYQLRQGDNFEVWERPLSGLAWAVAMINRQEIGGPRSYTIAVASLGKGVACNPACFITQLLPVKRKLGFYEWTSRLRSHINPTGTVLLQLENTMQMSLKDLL
row,SMILES,"activity change, negative = inhibition"
1,CN1C[C@@H](C(=O)N[C@]2(C)O[C@]3(O)[C@H]4CCCN4C(=O)[C@H](Cc4ccccc4)N3C2=O)C[C@H]2c3cccc4[nH]cc(c34)C[C@@H]21,-3.44%
2,CCOC(=O)C1=C(C)NC(C)=C(C(=O)OC)[C@H]1c1cccc(Cl)c1Cl,-5.81%
3,O[Si@](CCCN1CCCCC1)(c1ccc(F)cc1)C1CCCCC1,-5.56%
4,CC(=O)O[C@@H]1[C@H]([N+]2(C)CCCCC2)C[C@@H]2[C@@H]3CC[C@@H]4C[C@@H](OC(C)=O)[C@H]([N+]5(C)CCCCC5)C[C@@]4(C)[C@H]3CC[C@]21C,-0.927%
